Bioassay records: PubChem, several laboratories
CCHFV vOTU inh: CCHFV vOTU protease inhibitors, primary screen, biochemical, Pep-AMC substrate, fluorescence | Crimean-Congo hemorrhagic fever virus L polyprotein viral ovarian tumor (vOTU) protease … | inhibition, % at 11.5 µM | hit rate 0.55% among 370,000 | AID 651958, 2012; in the data active means inhibition above about 30%; further: 0% = vehicle wells with enzyme and 100% = no enzyme wells
RecA intein inh: Mtb RecA intein splicing inhibitors, primary screen, biochemical, fluorescence, HTS | Protein RecA (Mycobacterium tuberculosis (strain ATCC 25618 / H37Rv)), P9WHJ3 | cell-free RecA intein splicing | inhibition, % (no concentration beside the values) | hit rate 0.75% among 290,000; in the data active means inhibition above about 30%;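 further: 0% = vehicle wells and 100% = reference inhibitor control wells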
Target sequence (P9WHJ3 whole entry, looked up): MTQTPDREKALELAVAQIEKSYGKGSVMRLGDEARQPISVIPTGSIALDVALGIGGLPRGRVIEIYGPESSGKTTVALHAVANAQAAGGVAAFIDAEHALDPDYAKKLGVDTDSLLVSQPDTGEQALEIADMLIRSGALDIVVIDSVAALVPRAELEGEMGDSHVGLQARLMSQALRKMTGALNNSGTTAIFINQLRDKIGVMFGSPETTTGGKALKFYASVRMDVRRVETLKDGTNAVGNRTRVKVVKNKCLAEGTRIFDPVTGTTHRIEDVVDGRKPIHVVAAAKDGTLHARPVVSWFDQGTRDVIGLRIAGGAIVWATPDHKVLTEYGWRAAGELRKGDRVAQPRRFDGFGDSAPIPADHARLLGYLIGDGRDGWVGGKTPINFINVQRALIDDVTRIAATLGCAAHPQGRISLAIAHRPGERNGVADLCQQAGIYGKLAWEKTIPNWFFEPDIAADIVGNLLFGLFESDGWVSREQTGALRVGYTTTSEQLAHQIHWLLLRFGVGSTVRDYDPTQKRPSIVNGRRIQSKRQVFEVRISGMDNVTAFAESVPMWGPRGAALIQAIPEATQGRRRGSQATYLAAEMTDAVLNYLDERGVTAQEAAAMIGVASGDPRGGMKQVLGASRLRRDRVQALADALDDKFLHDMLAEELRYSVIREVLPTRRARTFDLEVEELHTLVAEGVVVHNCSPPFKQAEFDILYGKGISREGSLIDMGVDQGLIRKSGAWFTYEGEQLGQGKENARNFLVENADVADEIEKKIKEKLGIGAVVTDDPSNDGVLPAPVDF
Sa RN4220 lethal: growth inhibition of S. aureus RN4220, primary screen, OD600; inhibition, % (no concentration beside the values); 16 h; hit rate 0.33% among 330,000; in the data active means inhibition above about 85%;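 further: plate controls were untreated cells for no effect and reference antibiotic for full effect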
Sa ugtP lethal: growth inhibition of ugtP-null S. aureus, primary screen, RN4220 ugtP deletion, OD600; hit rate 0.54% among 330,000; AID 1259309, 2017; growth inhibition, % (concentration not given with the values); 16 h; in the data active means growth inhibition above about 68%;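 further: plate controls were untreated wells for no effect and antibiotic for full effect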
BJeLR lethal: MLPCN primary cell-based screen for lethality selective to Ras in HRASV12 cells | BJeLR (HRASV12) viability, CellTiter-Glo ATP luminescence, 48 h | inhibition, % (test concentration not listed) | hit rate 0.17% among 300,000 | AID 1554, 2009; in the data active means inhibition above about 50%
Mtb hypoxia rep: PubChem AID 1159583; M. tuberculosis hypoxia-regulated fluorescent reporter, fluorescence; fluorescence inhibition, % (no concentration beside the values); hit rate 0.1% among 300,000; in the data active means fluorescence inhibition mostly above about 23%, no sharp cut-off; inactive means mostly below about 17%
GFP chromo cs: counter-screen: blocks GFP chromophore formation, dose response, counter-screen, biochemical, fluorescence, homogeneous; shares compounds with RecA intein inh; cell-free GFP chromophore formation; EC50, µM; hit rate 83% among 2,100; AID 434968, 2010; call rule not given here
Starred values were filed as active, the others as inactive; . = no result shown. An excerpt weighted towards active compounds, which were near 1.6% of everything screened.

SMILES	CCHFV vOTU inh	RecA intein inh	Sa RN4220 lethal	Sa ugtP lethal	BJeLR lethal	Mtb hypoxia rep	GFP chromo cs
COc1ccc(OC)c(C(C)NC=O)c1 (configuration not stated)	11	-1	3	7	2	17	.
COc1ccccc1C(=O)NCCC(=O)N(Cc1ccco1)Cc1cccs1	-5	1	3	-2	6	0	.
CN1CCN(c2ccc(Cl)cc2NC(=O)c2nn(-c3ccccc3)c(=O)c3ccccc23)CC1	7	1	1	-11	0	-8	.
Cc1ccccc1CS(=O)(=O)c1snnc1C	2	44*	7	6	-10	10	>38
CC1(C)CC(=O)C=C(Nc2ccccn2)C1	11	-1	6	6	-6	6	.
O=C1C(Cc2ccccc2)Nc2ncnc(N3CCc4ccccc4C3)c2N1Cc1ccc(Cl)cc1 (configuration not stated)	.	33*	.	.	11	.	>38
CC(=O)CSc1ncnc2nc[nH]c12	7	-4	4	-5	2	4	.
Cc1cccc(N(Cc2ccccc2)C(=O)CCl)c1	16	58*	4	6	0	36*	9.9*
CCN1C(Nc2ccccc2)=NCC1Cc1ccccc1 (configuration not stated)	.	.	8	4	.	0	.
Cn1cnc([N+](=O)[O-])c1S(=O)(=O)c1ccc(Cl)cc1	1	61*	7	-1	-13	18	39*
COC(=O)c1cccc(N2C(=O)C(Cl)=C(N3CCOCC3)C2=O)c1	4	68*	4	-4	-11	5	5.2*
NC(=O)c1ncn(C2OC(CO)C(O)C2O)c1O (configuration not stated)	.	.	2	9	.	6	.
O=C(CCl)Nc1ccc(-c2ccccc2)cc1	-3	75*	-3	-5	1	.	24*
CNCc1ccccc1Sc1ccc(O)c(O)c1	6	88*	17	8	6	2	3.3*
CCc1nc(SCC(=O)N2CCN(c3ccccc3)CC2)c2oc3ccccc3c2n1	4	32*	11	-8	6	14	>38
CC(C)NC(=S)NC(c1ccccc1)(c1ccccc1)c1ccccc1	-4	32*	.	.	11	.	>38
O=C(Nc1ccccc1)C1=C(c2ccccc2)S(=O)(=O)CCS1(=O)=O	6	94*	90*	100*	12	1	1.5*
Cc1sc(NC(=O)CCl)c(C(=O)c2ccccc2)c1C	15	63*	-4	4	2	14	32*
Cc1ccc(NC2=C/C(=N\S(=O)(=O)c3cccs3)c3ccccc3C2=O)c(C)c1	.	41*	11	-5	41	5	0.31*
O=C1C(Nc2ccc(O)cc2)=C/C(=N/S(=O)(=O)c2cccs2)c2ccccc21	108*	96*	.	.	10	.	0.19*
COc1ccc(Cc2nc(-c3cccs3)no2)cc1	-14	0	3	10	-5	13	.
O=C(N/N=C/c1ccc(-c2ccccc2[N+](=O)[O-])o1)c1cncc(Br)c1	7	28	.	.	3	.	.
Cc1ccc(-c2nnc(N3CCC(C)CC3)c3ccccc23)cc1	-5	11	-2	-9	3	10	.
CC(C)CC(NC(=O)c1nc[nH]c1C(=O)NC(c1ccccc1)c1ccccc1)C(=O)OCc1ccccc1 (configuration not stated)	.	.	-7	-7	.	2	.
CCCCN1CC(=O)N2C3c4ccc(OC)cc4OCC3C(C(=O)OCC)[C@]2(C)C1=O (some centres not stated)	.	.	7	5	.	13	.
SMILES	CCHFV vOTU inh	RecA intein inh	Sa RN4220 lethal	Sa ugtP lethal	BJeLR lethal	Mtb hypoxia rep	GFP chromo cs
COc1ccc(NC(=O)Nc2cccc3c2OC(CN(C)C(=O)Nc2c(C)noc2C)C(C)CN(C(C)CO)C3=O)cc1 (configuration not stated)	.	.	2	-8	.	7	.
O=C(CCl)Nc1ccc(N=Nc2ccccc2)cc1	4	79*	8	-1	-10	2	30*
CCCCNC(=O)c1c(O)c2cccc3c2n(c1=O)CCC3	1	5	-11	-1	-8	8	.
O=C(COC(=O)C1CC(=O)N(Cc2ccco2)C1)c1ccc(OC(=O)c2ccco2)cc1 (configuration not stated)	1	35*	19	-13	-12	1	>38
Cc1cc(C)cc(Nc2nc3ccccc3c(=O)[nH]2)c1	1	-1	4	-4	3	10	.
Cc1cc(C(=O)c2ccc(C(C)(C)C)cc2)c(NC(=O)CCl)s1	5	67*	-10	-1	-6	21	34*
Cc1ccc(-c2cc(=O)[nH][nH]2)c(C)c1	14	95*	5	0	-7	2	2.9*
O=C1C=C(c2ccc(Cl)nc2)CC(c2ccc3c(c2)OCO3)C1 (configuration not stated)	.	.	3	-1	.	7	.
COC(=O)c1ccc(-c2ccc(C(c3c(C)[nH][nH]c3=O)c3c(C)[nH][nH]c3=O)o2)cc1	18	95*	-7	-10	-3	2	0.65*
Cc1cc(C(=O)NN=C2CC(=O)c3ccccc32)c(C)n1-c1ccccc1	.	.	-7	-1	.	5	.
Cc1ccc(C(=O)NCCCn2ccnc2)cc1[N+](=O)[O-]	19	-4	2	10	8	4	.
CCCN(CCC)C1CCc2ccc(O)cc2C1 (configuration not stated)	7	.	3	4	.	-6	.
Cc1ccc(C(=O)NC(=CC=Cc2ccccc2)C(=O)NCc2ccco2)cc1	.	.	3	0	.	5	.
Cc1cccc(NC(=S)N/N=C2/CCCCc3ccccc32)c1	2	30*	.	.	-5	.	>38
CCOC(=O)c1cnc(N)nc1C(F)(F)F	-1	61*	0	2	1	-3	>38
CC1=NNC(=O)C1Oc1ccccc1 (configuration not stated)	-4	96*	2	2	8	9	1.1*
Nc1ccc(N2CCOCC2)c2nonc12	109*	95*	5	8	-4	5	23*
